Assay results reported in PubChem BioAssay (NCATS).
Values joined by “and” are separate entries in the source; they are usually repeats but may differ in a detail not shown here. Equal entries are not always repeated. Results filed as inconclusive are left out. Entries that show only a call come without a potency. Active and inactive are the calls of the source. Unless noted, the call rests on the fitted dose curve; in most records, active means well fitted curve in the direction sought with a large enough effect; inconclusive means small, poorly fitted or top-dose-only effect, or another doubt; inactive means no such curve, though single readings can be large; an effect the other way counts as inactive or inconclusive.

Assays:
[1] = qHTS assay for small molecule agonists of retinoid X receptor alpha signaling (AID 588544; calls by dose curve); conditions: HEK293T RXRa-UAS-bla, beta-lactamase reporter, 18 h; 530 nm emission
[2] = target: Retinoic acid receptor RXR-alpha (Homo sapiens) (UniProt P19793); assay: as above; conditions: HEK293T RXRa-UAS-bla, beta-lactamase reporter, 18 h; series mostly up to 76.7 µM
[3] = target: Thyroid hormone receptor beta (Homo sapiens) (UniProt P10828); assay: qHTS assay for small molecule agonists of thyroid hormone receptor beta signaling (AID 588545; calls by dose curve); conditions: TR-UAS-bla GripTite HEK 293, beta-lactamase ratio, agonist mode, 18 h, percent of T3 response, DMSO as zero; series mostly up to 76.7 µM
Outline: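 Agonist-mode beta-lactamase reporter assay, HEK 293 cells, 2% charcoal/dextran FBS; cells plated 4 hrs, compound 18 hrs at 37 C, CCF4 2 hrs RT. Normalized to 10 nM T3 (100%) and DMSO (0%); Hill fit gives EC50, efficacy.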

[4] = qHTS assay for small molecule antagonists of retinoid X receptor alpha signaling (AID 588546; active means well fitted inhibition curve with a large enough effect in the signal ratio, with a control signal flat, not every such curve was filed as active; the % refers to the signal ratio;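 further: cells stimulated with 9-cis-retinoic acid as agonist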); conditions: HEK293T RXRa-UAS-bla, beta-lactamase ratio, antagonist mode; measured here: W530 green channel, cytotoxicity proxy
Outline: (§1)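 Beta-lactamase reporter inhibition, read as CCF4 fluorescence ratio (ex 405, em 460/530 nm) after 2 h at RT. HEK293T UAS-bla cells, 2500/well, were stimulated with 9-cis-RA at 500 or 100 nM final alongside test compound for 18 h at 37 C.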

[5] = target: Retinoic acid receptor RXR-alpha (Homo sapiens) (UniProt P19793); assay: as above; conditions: HEK293T RXRa-UAS-bla, beta-lactamase ratio, antagonist mode
Outline: as §1

[6] = target: Thyroid hormone receptor beta (Homo sapiens) (UniProt P10828); assay: qHTS assay for small molecule antagonists of thyroid hormone receptor beta signaling (AID 588547; active means well fitted inhibition curve with a large enough effect in the signal ratio, with a control signal flat, not every such curve was filed as active; the % refers to the signal ratio;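 further: cells stimulated with 0.4 nM T3 agonist during compound exposure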); conditions: TR-UAS-bla HEK293, beta-lactamase ratio, antagonist mode, 18 h
Outline: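 TR-UAS-bla GripTite HEK293 cells in 2% charcoal/dextran FBS medium were preincubated 4 h at 37 C, given compound (0.59 nM to 92 uM) plus 0.4 nM T3 (final) for 18 h, then CCF4 for 2 h at RT; Hill fit gave IC50.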

[7] = target: Luciferin 4-monooxygenase (Photinus pyralis) (UniProt P08659); assay: Biochemical firefly luciferase enzyme assay for NPC (AID 624030);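 further: purified P. pyralis luciferase at 10 nM with luciferin and ATP substrate; nearly all actives have a fitted effect of over 70% in size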; conditions: purified P. pyralis luciferase, luminescence, 5 min; series mostly up to 58.6 µM
Outline: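 Counter-screen for direct inhibition of the luciferase enzyme by approved-drug library compounds, run at 10 nM enzyme in 50 mM Tris acetate (final). Luminescence was read within 5 min of enzyme-buffer addition and normalized to PTC124 versus DMSO (0%).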

[8] = S16 Schwann cell viability assay (CellTiter-Glo assay) (AID 624031); conditions: S16 rat Schwann cells viability, 24 h; series mostly up to 57.5 µM;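 further: cellular ATP luminescence as a viability measure; nearly all actives have a fitted effect of over 70% in size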
Outline: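 Native S16 rat Schwann cells in DMEM/10% FBS without phenol red were incubated overnight, then exposed to compounds for 24 h at 37 °C/5% CO2. Viability was read as ATP luminescence (CellTiter-Glo), normalized to no-cell wells and DMSO (0%).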

[9] = S16 Schwann cell PMP22 intronic element firefly luciferase assay (AID 624032); conditions: S16 rat Schwann cells, PMP22 element FLuc, 24 h; series mostly up to 57.5 µM; further: nearly all actives have a fitted effect of over 30% in size
Outline: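 Rat S16 Schwann cells stably carrying a PMP22 intronic element-driven Fluc reporter were seeded overnight, then exposed to compounds for 24 h at 37 °C. Luminescence was normalized to PTC124 (positive control) and DMSO (0% activity).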

[10] = target: Voltage-gated inwardly rectifying potassium channel KCNH2 (Homo sapiens) (UniProt Q12809); assay: qHTS Assay for Small Molecule Inhibitors of the Human hERG Channel Activity (AID 588834); conditions: U2OS BacMam hERG, FluxOR thallium flux fluorescence; series mostly up to 46.1 µM;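 further: U2OS cells transduced with hERG by BacMam; top concentration of the series differs between compounds; lower thallium flux fluorescence means stronger hERG block; nearly all actives have a fitted effect of over 50% in size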
Outline: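 Cells were infected with hERG-BacMam virus for 4 hrs at room temperature, grown overnight, then seeded at 2000/well. After dye loading and roughly 10 min compound treatment, thallium influx was triggered and fluorescence recorded.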

Voltage-gated inwardly rectifying potassium channel KCNH2 (Homo sapiens), sequence (Q12809 whole entry, looked up): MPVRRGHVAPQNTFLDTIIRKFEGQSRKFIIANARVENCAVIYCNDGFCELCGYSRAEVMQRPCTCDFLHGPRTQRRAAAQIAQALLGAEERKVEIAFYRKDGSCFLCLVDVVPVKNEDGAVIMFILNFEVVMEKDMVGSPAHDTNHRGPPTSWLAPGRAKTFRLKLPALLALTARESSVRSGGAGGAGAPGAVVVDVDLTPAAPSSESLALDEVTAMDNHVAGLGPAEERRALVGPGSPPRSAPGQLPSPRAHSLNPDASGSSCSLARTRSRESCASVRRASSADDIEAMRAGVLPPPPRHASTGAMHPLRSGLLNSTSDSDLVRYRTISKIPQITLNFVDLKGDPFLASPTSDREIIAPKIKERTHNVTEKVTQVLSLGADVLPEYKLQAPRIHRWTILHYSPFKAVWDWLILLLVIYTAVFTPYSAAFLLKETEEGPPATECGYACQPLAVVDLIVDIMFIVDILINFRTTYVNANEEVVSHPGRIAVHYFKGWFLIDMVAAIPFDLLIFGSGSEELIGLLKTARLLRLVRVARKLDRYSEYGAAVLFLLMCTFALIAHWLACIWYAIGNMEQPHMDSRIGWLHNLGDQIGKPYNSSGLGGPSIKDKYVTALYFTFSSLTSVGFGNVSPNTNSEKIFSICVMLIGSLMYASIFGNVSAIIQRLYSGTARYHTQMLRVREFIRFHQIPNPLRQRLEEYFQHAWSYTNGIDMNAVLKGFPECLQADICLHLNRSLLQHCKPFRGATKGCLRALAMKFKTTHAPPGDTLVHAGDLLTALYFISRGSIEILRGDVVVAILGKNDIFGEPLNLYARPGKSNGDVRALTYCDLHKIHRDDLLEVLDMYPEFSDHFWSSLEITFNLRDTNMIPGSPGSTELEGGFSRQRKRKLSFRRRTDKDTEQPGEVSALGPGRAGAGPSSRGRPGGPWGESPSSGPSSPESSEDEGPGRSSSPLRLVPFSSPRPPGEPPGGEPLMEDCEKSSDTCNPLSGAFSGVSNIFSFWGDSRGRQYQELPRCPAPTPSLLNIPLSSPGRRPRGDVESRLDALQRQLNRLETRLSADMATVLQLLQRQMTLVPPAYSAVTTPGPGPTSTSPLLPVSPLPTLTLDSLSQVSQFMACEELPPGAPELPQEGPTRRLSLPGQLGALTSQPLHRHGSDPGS
Retinoic acid receptor RXR-alpha (Homo sapiens), sequence (P19793 whole entry, looked up): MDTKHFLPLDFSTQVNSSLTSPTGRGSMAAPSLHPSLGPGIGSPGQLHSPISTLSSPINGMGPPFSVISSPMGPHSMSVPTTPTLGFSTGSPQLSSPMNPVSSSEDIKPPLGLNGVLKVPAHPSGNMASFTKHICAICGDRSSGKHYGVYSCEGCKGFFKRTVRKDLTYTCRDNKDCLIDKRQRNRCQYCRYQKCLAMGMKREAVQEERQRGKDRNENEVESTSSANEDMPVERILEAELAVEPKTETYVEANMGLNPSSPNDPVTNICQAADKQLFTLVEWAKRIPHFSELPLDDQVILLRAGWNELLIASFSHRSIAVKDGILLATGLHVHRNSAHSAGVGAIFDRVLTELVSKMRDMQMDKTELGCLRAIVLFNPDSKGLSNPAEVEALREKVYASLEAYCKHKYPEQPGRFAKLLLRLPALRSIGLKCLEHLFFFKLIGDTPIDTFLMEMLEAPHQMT
Luciferin 4-monooxygenase (Photinus pyralis), sequence (P08659 whole entry, looked up): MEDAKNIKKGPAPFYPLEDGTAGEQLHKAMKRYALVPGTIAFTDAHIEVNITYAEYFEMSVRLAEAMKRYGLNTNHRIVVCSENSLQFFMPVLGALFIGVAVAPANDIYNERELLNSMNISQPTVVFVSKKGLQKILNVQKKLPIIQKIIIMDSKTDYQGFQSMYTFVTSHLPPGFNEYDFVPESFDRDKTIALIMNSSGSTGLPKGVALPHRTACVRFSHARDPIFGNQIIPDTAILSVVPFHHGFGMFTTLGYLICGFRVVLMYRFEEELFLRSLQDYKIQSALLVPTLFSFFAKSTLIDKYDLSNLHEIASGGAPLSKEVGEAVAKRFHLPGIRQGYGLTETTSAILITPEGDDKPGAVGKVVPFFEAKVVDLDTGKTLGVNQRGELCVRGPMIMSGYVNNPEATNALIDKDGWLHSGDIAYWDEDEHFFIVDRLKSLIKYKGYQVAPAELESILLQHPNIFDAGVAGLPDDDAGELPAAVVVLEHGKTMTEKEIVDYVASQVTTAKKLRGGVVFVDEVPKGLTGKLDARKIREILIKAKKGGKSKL
Thyroid hormone receptor beta (Homo sapiens), sequence (P10828 whole entry, looked up): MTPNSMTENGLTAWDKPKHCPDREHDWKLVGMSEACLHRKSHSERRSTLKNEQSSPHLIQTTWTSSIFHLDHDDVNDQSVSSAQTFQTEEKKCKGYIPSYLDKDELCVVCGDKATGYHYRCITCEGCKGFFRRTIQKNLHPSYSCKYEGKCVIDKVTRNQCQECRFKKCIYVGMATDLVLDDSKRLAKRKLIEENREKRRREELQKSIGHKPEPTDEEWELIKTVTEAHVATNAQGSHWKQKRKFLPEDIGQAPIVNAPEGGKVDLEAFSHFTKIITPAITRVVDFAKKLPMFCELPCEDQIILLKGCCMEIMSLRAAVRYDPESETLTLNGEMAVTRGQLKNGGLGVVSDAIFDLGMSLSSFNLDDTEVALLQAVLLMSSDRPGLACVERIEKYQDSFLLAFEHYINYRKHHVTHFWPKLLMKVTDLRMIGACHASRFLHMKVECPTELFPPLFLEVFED

Compound: Cc1ccc(C(C)C)c(O)c1
- max response [1]: -0.0487%
- outcome [2]: inactive
- outcome [3]: inactive
- max response [4]: -9.5%
- max response [5]: -24.5% (inactive)
- activity change % (negative = inhibition) [6]: -7.05% (inactive)
- Potency [7]: inactive
- outcome [8]: inactive
- Potency [9]: inactive

Compound: FC(F)(F)C(Cl)Br (stereo not drawn)
- max response [1]: -10.5%
- outcome [2]: inactive
- outcome [3]: inactive
- max response [4]: -1.63%
- max response [5]: -3.82% (inactive)
- activity change % (negative = inhibition) [6]: 8.04% (inactive)
- Potency [10]: inactive
- Potency [7]: inactive

Compound: O=C(O)CCCCC1CCSS1 (stereo not drawn)
- outcome [3]: inactive
- max response [4]: -14.4%
- max response [5]: -5.4% (inactive)
- activity change % (negative = inhibition) [6]: 1.34% (inactive)
- Potency [10]: inactive
- Potency [7]: inactive

Compound: CC[N+](CC)(CC(=O)Nc1c(C)cccc1C)Cc1ccccc1
- max response [1]: -1.28%
- outcome [2]: inactive
- max response [4]: -13%
- max response [5]: -2.97% (inactive)
- Potency [7]: inactive
- outcome [8]: inactive
- Potency [9]: inactive

Compound: C/C=C1\[C@H]2C=C(C)C[C@]1(N)c1ccc(=O)[nH]c1C2
- Potency [10]: inactive

Compound: Cc1c(N(C)C)c(=O)n(-c2ccccc2)n1C
- max response [1]: -14.4% and -18.2%
- outcome [2]: inactive
- outcome [3]: inactive
- max response [4]: -6.41% and -1.97%
- max response [5]: -3.15% (inactive) and -4.34% (inactive)
- activity change % (negative = inhibition) [6]: -16.1% (inactive) and 15.3% (inactive)
- Potency [10]: inactive
- Potency [7]: inactive

Compound: CCN(CC)C(=O)c1cccc(C)c1
- max response [1]: -4.92% and 6.96%
- outcome [2]: inactive
- max response [4]: -0.756% and -2.65%
- max response [5]: 0.203% (inactive) and -8.17% (inactive)
- activity change % (negative = inhibition) [6]: -13.1% (inactive)
- Potency [10]: inactive
- Potency [7]: inactive
- outcome [8]: inactive

Compound: CCCCOC(=O)c1ccc(N)cc1
- max response [1]: 8.21%
- outcome [2]: inactive
- outcome [3]: inactive
- max response [4]: -1.8%
- max response [5]: -25.6% (inactive)
- Potency [10]: inactive
- outcome [8]: inactive

Compound: CC(=O)Nc1ccccc1
- max response [1]: -17.4%
- outcome [2]: inactive
- outcome [3]: inactive
- max response [4]: -2.29%
- max response [5]: -0.837% (inactive)
- activity change % (negative = inhibition) [6]: 8.98% (inactive)
- Potency [10]: inactive
- Potency [7]: inactive
- Potency [9]: inactive

Compound: Cc1c(C(=O)NCCO)[n+](=O)c2ccccc2n1[O-]
- max response [1]: -9.58%
- outcome [2]: inactive
- outcome [3]: inactive
- max response [4]: -9.28%
- max response [5]: -2.52% (inactive)
- activity change % (negative = inhibition) [6]: -3.26% (inactive)
- Potency [10]: inactive
- Potency [7]: inactive
- outcome [8]: inactive

Compound: CC1CC(OC(=O)c2ccccc2O)CC(C)(C)C1 (stereo not drawn)
- outcome [3]: inactive
- max response [4]: -9.52%
- max response [5]: 14.2% (inactive)
- activity change % (negative = inhibition) [6]: -8.08% (inactive)
- Potency [7]: inactive
- Potency [9]: inactive

Compound: COc1ccc(O)cc1
- max response [1]: -5.99%
- outcome [2]: inactive
- outcome [3]: inactive
- max response [4]: -9.24%
- max response [5]: -8.57% (inactive)
- Potency [7]: inactive
- outcome [8]: inactive
- Potency [9]: inactive

Compound: CC(=O)Nc1cccc(O)c1
- max response [1]: 11%
- outcome [2]: inactive
- outcome [3]: inactive
- max response [4]: -5.06%
- max response [5]: 5.72% (inactive)
- activity change % (negative = inhibition) [6]: 8.82% (inactive)
- Potency [7]: inactive
- outcome [8]: inactive
- Potency [9]: inactive

Compound: Cc1cc(O)cc(C)c1Cl
- max response [1]: -3.04%
- outcome [2]: inactive
- outcome [3]: inactive
- max response [4]: -7.57%
- max response [5]: 1.2% (inactive)
- activity change % (negative = inhibition) [6]: 6.71% (inactive)
- Potency [7]: inactive
- outcome [8]: inactive
- Potency [9]: inactive

Compound: CCCCCCCCCCCCCCCCCCO
- max response [1]: -0.452%
- outcome [2]: inactive
- outcome [3]: inactive
- max response [4]: 4.76%
- max response [5]: 3.77% (inactive)
- activity change % (negative = inhibition) [6]: 3.9% (inactive)
- Potency [10]: inactive
- Potency [7]: inactive

Compound: Cc1cc(=O)[nH]c(=S)[nH]1
- max response [1]: -2.22%
- outcome [2]: inactive
- outcome [3]: inactive
- max response [4]: -3.7%
- max response [5]: 1.44% (inactive)
- activity change % (negative = inhibition) [6]: 15.5% (inactive)
- Potency [10]: inactive
- Potency [7]: inactive
- outcome [8]: inactive
- Potency [9]: inactive

Compound: Cc1cccc(Nc2ccccc2C(=O)O)c1C
- outcome [3]: inactive
- Potency [10]: inactive
- outcome [8]: inactive

Compound: O=C1c2cccc(O)c2C(=O)c2c(O)cccc21
- activity change % (negative = inhibition) [6]: -11.3% (inactive)
- Potency [10]: inactive
- Potency [7]: inactive
- outcome [8]: inactive

Compound: Cc1cc(C)nc(NS(=O)(=O)c2ccc(N)cc2)n1
- max response [1]: -3.23% and 6.31%
- outcome [2]: inactive
- outcome [3]: inactive
- max response [4]: 1.53% and -6.64%
- max response [5]: -0.622% (inactive) and -18.2% (inactive)
- activity change % (negative = inhibition) [6]: -2.95% (inactive) and 11.9% (inactive)
- Potency [10]: inactive
- Potency [7]: inactive
- Potency [9]: inactive

Compound: COC(=O)c1ccc(O)cc1
- max response [1]: 3.58%
- outcome [2]: inactive
- outcome [3]: inactive
- max response [4]: -19.3%
- max response [5]: -10.5% (inactive)
- activity change % (negative = inhibition) [6]: -5.41% (inactive)
- Potency [10]: inactive
- Potency [7]: inactive
- outcome [8]: inactive

Compound: O=C(c1ccccc1)C(O)c1ccccc1 (stereo not drawn)
- max response [1]: 1.82% and 5.17%
- outcome [2]: inactive
- outcome [3]: inactive
- max response [4]: -8.34%
- max response [5]: 0.509% (inactive)
- activity change % (negative = inhibition) [6]: 7.64% (inactive) and -3.28% (inactive)
- Potency [10]: inactive
- Potency [7]: inactive

Compound: CCCNC(C)C(=O)Nc1c(C)csc1C(=O)OC (stereo not drawn)
- Potency [10]: inactive

Compound: O=C1C(c2[nH]c3ccccc3c2O)=Nc2ccccc21
- max response [1]: 16.9%
- outcome [2]: inactive
- outcome [3]: inactive
- max response [4]: 0.17%
- max response [5]: 9.96% (inactive)
- activity change % (negative = inhibition) [6]: 0.455% (inactive)
- Potency [10]: inactive
- outcome [8]: inactive
- Potency [9]: inactive

Compound: CC(C)=CCC/C(C)=C/CO
- max response [1]: -9.95%
- outcome [2]: inactive
- outcome [3]: inactive
- max response [4]: -9.74%
- max response [5]: -1.85% (inactive)
- activity change % (negative = inhibition) [6]: 13.2% (inactive)
- Potency [7]: inactive
- outcome [8]: inactive
